# Experimental data published in PubChem BioAssay (Tox21).
# Values without a mark were called inactive. Records with an inconclusive call do not appear. Where a call stands in place of a potency, no number is given. Active and inactive are the calls of the source. Unless noted, the call rests on the fitted dose curve; in most records, active means well fitted curve in the direction sought with a large enough effect in the repeat runs; inconclusive means weak or mixed curves; inactive means no such curve, though single readings can be large; an effect the other way counts as inactive or inconclusive.
# How the values were obtained:
# [1] = qHTS assay to identify small molecule antagonists of the glucocorticoid receptor (GR) signaling pathway - cell viability counter screen (AID 720693); further: nearly all actives have a fitted effect of over 55% in size
# [2] = qHTS assay for identifying genotoxic compounds that show differential cytotoxicity against isogenic chicken DT40 cell lines with known DNA damage response pathways - wild type cell line (AID 743012); further: nearly all actives have a fitted effect of over 60% in size; further: potency means the concentration at half of the fitted maximal effect
# Summary of the method: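 Viability of DNA repair-proficient chicken DT40 cells was assessed by CellTiter-Glo luminescence following 40 h compound exposure at 37 C/5% CO2.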
# [3] = qHTS assay for identifying genotoxic compounds that show differential cytotoxicity against isogenic chicken DT40 cell lines with known DNA damage response pathways - Rev3 mutant cell line (AID 743014); further: nearly all actives have a fitted effect of over 55% in size; further: potency means the concentration at half of the fitted maximal effect
# [4] = qHTS assay for identifying genotoxic compounds that show differential cytotoxicity against isogenic chicken DT40 cell lines with known DNA damage response pathways - Rad54/Ku70 mutant cell line (AID 743015); further: nearly all actives have a fitted effect of over 60% in size; further: potency means the concentration at half of the fitted maximal effect
# [5] = qHTS assay to identify small molecule antagonists of the androgen receptor (AR) signaling pathway - cell viability counter screen (AID 743033; further: nearly all actives have a fitted effect of over 45% in size)
# [6] = biological target: Androgen receptor (Homo sapiens) (UniProt P10275); test: qHTS assay to identify small molecule agonists of the androgen receptor (AR) signaling pathway (AID 743036; active means well fitted activation curve with a large enough effect in the signal ratio in the repeat runs, with a control signal flat, not every such curve was filed as active; the % refers to the signal ratio)
# Sequence of Androgen receptor (Homo sapiens) (P10275 whole entry, looked up): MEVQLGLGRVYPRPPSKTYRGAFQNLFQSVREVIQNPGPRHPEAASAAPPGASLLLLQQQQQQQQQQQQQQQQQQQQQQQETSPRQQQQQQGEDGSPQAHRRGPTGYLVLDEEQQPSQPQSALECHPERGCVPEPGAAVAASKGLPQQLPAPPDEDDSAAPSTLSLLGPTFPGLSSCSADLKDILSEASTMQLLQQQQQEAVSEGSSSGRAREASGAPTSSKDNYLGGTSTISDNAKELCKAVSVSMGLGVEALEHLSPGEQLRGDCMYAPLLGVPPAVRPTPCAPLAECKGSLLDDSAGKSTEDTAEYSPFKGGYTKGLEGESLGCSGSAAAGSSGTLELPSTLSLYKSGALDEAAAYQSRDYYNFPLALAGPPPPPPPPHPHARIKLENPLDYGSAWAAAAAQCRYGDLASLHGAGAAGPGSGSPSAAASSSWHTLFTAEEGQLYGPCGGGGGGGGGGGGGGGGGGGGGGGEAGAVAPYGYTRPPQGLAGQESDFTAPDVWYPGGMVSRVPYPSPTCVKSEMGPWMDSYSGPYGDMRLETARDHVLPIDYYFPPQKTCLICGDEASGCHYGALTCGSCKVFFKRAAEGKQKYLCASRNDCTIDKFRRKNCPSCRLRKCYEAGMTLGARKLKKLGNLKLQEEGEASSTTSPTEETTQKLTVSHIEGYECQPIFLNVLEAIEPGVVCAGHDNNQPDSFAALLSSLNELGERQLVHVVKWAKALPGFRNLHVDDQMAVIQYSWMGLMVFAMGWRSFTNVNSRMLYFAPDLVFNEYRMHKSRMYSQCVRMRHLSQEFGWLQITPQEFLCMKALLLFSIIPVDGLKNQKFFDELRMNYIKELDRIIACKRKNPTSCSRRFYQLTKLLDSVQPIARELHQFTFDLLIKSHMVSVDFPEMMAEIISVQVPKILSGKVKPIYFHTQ
# Summary of the method: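 Following a 4 h settling period, AR-UAS-bla HEK293 cells were dosed with compounds for 16 h at 37C. A 2 h room-temperature incubation with LiveBLAzer B/G FRET substrate preceded the fluorescence measurement.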
# [7] = biological target: Androgen receptor (Homo sapiens) (UniProt P10275); test: qHTS assay to identify small molecule agonists of the androgen receptor (AR) signaling pathway using the MDA cell line (AID 743040; further: nearly all actives have a fitted effect of over 20% in size)
# Summary of the method: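 Luciferase agonist assay: 16 h compound exposure at 37C without CO2 in MDA-kb2 AR-luc cells, whose MMTV promoter responds to both AR and GR. Luminescence measured after 30 min room-temperature incubation with ONE-Glo.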
# [8] = qHTS assay to identify small molecule antagonists of the androgen receptor (AR) signaling pathway using the MDA cell line - cell viability counter screen (AID 743041; further: nearly all actives have a fitted effect of over 45% in size)
# Summary of the method: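 Viability read by CellTiter-Fluor fluorescence in the same wells as the antagonist screen, added after 15.5 h of a 16 h, 37C exposure. Human breast carcinoma MDA-kb2 AR-luc cells, compounds co-dosed with agonist R1881.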
# [9] = biological target: Androgen receptor (Homo sapiens) (UniProt P10275); test: qHTS assay to identify small molecule antagonists of the androgen receptor (AR) signaling pathway using the MDA cell line (AID 743042; further: nearly all actives have a fitted effect of over 55% in size)
# Summary of the method: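 Antagonist mode: compounds plus R1881 agonist added to MDA-kb2 AR-luc cells, incubated 16 h at 37C. Luciferase reporter luminescence quantified, with multiplexed CellTiter-Fluor readout for cell viability.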
# [10] = qHTS assay to identify small molecule antagonists of the thyroid receptor (TR) signaling pathway - cell viability counter screen (AID 743064); further: nearly all actives have a fitted effect of over 50% in size
# Summary of the method: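 CellTiter-Fluor readout, 30 min at 37 °C/5% CO2, following 23.5 h incubation of GH3.TRE-Luc cells with test compound and 1 nM T3 (final).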
# [11] = qHTS assay to identify small molecule antagonists of the thyroid receptor (TR) signaling pathway (AID 743065); further: series mostly up to about 70 µM; nearly all actives have a fitted effect of over 55% in size
# Summary of the method: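 Antagonism measured as loss of luciferase signal in GH3 cells stably carrying a TRE-luciferase reporter, co-treated with compound and T3 (1 nM final) for 23.5 h at 37 C. Viability was read in the same well by CellTiter-Fluor.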
# [12] = test system: thyroid hormone receptor (rat, GH3 cells); test: qHTS assay to identify small molecule agonists of the thyroid receptor (TR) signaling pathway (AID 743066; calls by dose curve)
# [13] = biological target: Estrogen receptor (Homo sapiens) (UniProt P03372); test: qHTS assay to identify small molecule agonists of the estrogen receptor alpha (ER-alpha) signaling pathway (AID 743075; calls by dose curve;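 further: HEK293 GripTite cells with ER-alpha and UAS-driven beta-lactamase reporter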)
# Sequence of Estrogen receptor (Homo sapiens) (P03372 whole entry, looked up): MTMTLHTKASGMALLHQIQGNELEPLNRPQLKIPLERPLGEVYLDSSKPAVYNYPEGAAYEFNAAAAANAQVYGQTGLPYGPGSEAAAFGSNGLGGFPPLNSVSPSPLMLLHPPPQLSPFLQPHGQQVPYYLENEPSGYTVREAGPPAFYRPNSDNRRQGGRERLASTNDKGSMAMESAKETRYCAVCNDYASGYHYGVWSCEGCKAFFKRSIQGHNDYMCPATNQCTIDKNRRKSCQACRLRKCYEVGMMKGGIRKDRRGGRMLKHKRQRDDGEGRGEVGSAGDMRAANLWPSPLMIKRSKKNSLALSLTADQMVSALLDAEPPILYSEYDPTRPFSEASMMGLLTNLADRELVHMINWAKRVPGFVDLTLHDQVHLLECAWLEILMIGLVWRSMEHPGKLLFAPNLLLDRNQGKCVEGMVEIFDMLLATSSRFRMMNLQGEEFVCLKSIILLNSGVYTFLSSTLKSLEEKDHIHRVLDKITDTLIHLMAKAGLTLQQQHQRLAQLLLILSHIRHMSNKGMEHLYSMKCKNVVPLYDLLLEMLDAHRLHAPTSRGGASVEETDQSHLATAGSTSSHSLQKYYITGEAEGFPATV
# [14] = biological target: Estrogen receptor (Homo sapiens) (UniProt P03372); test: qHTS assay to identify small molecule agonists of the estrogen receptor alpha (ER-alpha) signaling pathway using the BG1 cell line (AID 743079); further: nearly all actives have a fitted effect of over 20% in size
# [15] = qHTS assay to identify small molecule antagonists of the estrogen receptor alpha (ER-alpha) signaling pathway using the BG1 cell line (AID 743080; calls by dose curve;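 further: BG1 cells stimulated with 17beta-estradiol alongside compound; series mostly up to about 70 µM; nearly all actives have a fitted effect of over 25% in size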)
# Summary of the method: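 Readout is ONE-Glo luminescence, taken 30 min at room temperature after reagent addition, preceded by a CellTiter-Fluor viability read; BG1-Luc-4E2 cells had received compound and 17beta-estradiol for 21.5 h at 37 C.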
# [16] = qHTS assay to identify small molecule antagonists of the estrogen receptor alpha (ER-alpha) signaling pathway using the BG1 cell line - cell viability counter screen (AID 743081);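 further: compound given together with 17beta-estradiol as the ER stimulus; series mostly up to about 70 µM; nearly all actives have a fitted effect of over 45% in size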
# Aromatase (Homo sapiens) = Aromatase (Homo sapiens) (UniProt P11511); test: qHTS assay to identify aromatase inhibitors (AID 743083)
# Sequence of Aromatase (Homo sapiens) (P11511 whole entry, looked up): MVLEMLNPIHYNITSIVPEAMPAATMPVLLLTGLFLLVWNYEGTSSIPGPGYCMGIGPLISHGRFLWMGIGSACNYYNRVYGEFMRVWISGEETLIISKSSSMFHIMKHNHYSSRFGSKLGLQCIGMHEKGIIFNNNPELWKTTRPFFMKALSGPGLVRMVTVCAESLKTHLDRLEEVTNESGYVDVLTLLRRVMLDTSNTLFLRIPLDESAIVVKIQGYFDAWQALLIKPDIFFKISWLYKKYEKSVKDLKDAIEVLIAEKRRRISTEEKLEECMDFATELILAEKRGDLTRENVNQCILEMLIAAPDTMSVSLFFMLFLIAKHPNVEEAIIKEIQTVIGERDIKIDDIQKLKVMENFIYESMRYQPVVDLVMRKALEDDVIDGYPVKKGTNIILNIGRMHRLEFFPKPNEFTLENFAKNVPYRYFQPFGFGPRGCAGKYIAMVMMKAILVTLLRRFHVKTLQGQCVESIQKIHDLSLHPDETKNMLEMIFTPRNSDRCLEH
# [17] = qHTS assay to identify aromatase inhibitors - cell viability counter screen (AID 743084)
# [18] = biological target: Estrogen receptor (Homo sapiens) (UniProt P03372); test: qHTS assay to identify small molecule antagonists of the estrogen receptor alpha (ER-alpha) signaling pathway (AID 743069; active means well fitted curve in the direction sought with a large enough effect in the signal ratio in the repeat runs, not every such curve was filed as active; the % refers to the signal ratio)
# Summary of the method: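 Antagonist mode: compounds in DMSO were co-added with 17beta-estradiol to ER-alpha-bla HEK293 cells (2% charcoal-stripped serum) and left 18 h at 37C. Reporter inhibition was measured as FRET fluorescence after 2 h LiveBLAzer substrate at room temperature.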
# [19] = qHTS assay to identify small molecule antagonists of the estrogen receptor alpha (ER-alpha) signaling pathway - cell viability counter screen (AID 743074; calls by dose curve;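 further: HEK293 cells carrying ER-alpha-UAS-bla reporter stimulated with 17beta-estradiol; nearly all actives have a fitted effect of over 45% in size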)
Compound,Potency [1],Potency [2],Potency [3],Potency [4],Potency [5],outcome [6],Potency [7],Potency [8],Potency [9],Potency [10],Potency [11],Potency [12],Potency [13],Potency [14],Potency [15],Potency [16],Potency (Aromatase (Homo sapiens)),Potency [17],Potency [18],Potency [19]
Nc1ccc(F)cc1,inactive,inactive,inactive,inactive,inactive,inactive,inactive,inactive,inactive,inactive,inactive,inactive,inactive,inactive,inactive,inactive,inactive,inactive,–,–
C=Cc1ccc(OC(C)=O)cc1,inactive,inactive,inactive,inactive,inactive,inactive,inactive,inactive,inactive,inactive,inactive,inactive,inactive,inactive,inactive,inactive,inactive,inactive,–,–
C=CC(=O)NC(C)C,inactive,inactive,inactive,inactive,inactive,–,–,inactive,–,inactive,inactive,inactive,inactive,inactive,inactive,inactive,inactive,inactive,inactive,inactive
CN1C(CSCC(F)(F)F)Nc2cc(Cl)c(S(N)(=O)=O)cc2S1(=O)=O (stereo not given),inactive,11.9 µM (active),26.6 µM (active),23.7 µM (active),inactive,inactive,inactive,inactive,inactive,–,inactive,inactive,inactive,inactive,inactive,inactive,inactive,inactive,inactive,inactive
CCOC(=O)c1ccc(NC(=O)CN2CCCCC2)cc1,inactive,11.9 µM (active),10.6 µM (active),10.6 µM (active),inactive,inactive,inactive,inactive,inactive,inactive,–,inactive,inactive,–,–,inactive,inactive,inactive,inactive,inactive
CCC(C)(C)C(=O)O,inactive,inactive,inactive,inactive,inactive,inactive,–,inactive,inactive,–,inactive,inactive,inactive,–,inactive,inactive,inactive,inactive,inactive,inactive
O=C(O)CCC(=O)c1ccc(-c2ccccc2)cc1,inactive,inactive,inactive,inactive,inactive,–,inactive,inactive,inactive,–,–,–,–,–,–,inactive,inactive,inactive,–,inactive
COc1cc(NS(=O)(=O)c2ccc(N)cc2)nc(C)n1,inactive,inactive,inactive,inactive,inactive,–,–,inactive,–,inactive,inactive,inactive,inactive,inactive,inactive,inactive,inactive,inactive,inactive,inactive
